PubChem BioAssay (Tox21)
Inconclusive results are not listed. Values without a mark were called inactive. Calls follow the shape of the dose curve; as a rule, active = well fitted activation curve with a large enough effect in the repeat runs; inconclusive = weak or mixed curves; inactive = flat fitted curve, though single readings scatter.

Experiment: A CellTox Green Cytotoxicity Assay to monitor cytotoxicity in HEK293 cells - 24 hour (AID 1224875); also: nearly all actives have a fitted effect of over 45% in size
Settings: CellTox Green fluorescence; series mostly up to 76.8 µM; activity change: at the top concentration
Text: National Center for Advancing Translational Sciences [NCATS]
NIH Chemical Genomics Center [NCGC]
U.S. Environmental Protection Agency [EPA]
National Institutes of Environmental Health Sciences [NIEHS]
National Toxicology Program [NTP]
Cell-based models are critical for drug discovery. Determining the natural cytotoxic effects resulting from test compounds is an essential research activity. A CellTox Green Cytotoxicity Assay to monitor cytotoxicity in real time of continues cell culture during 40 hours of the compound treatment was used to screen Tox21 10K library compounds in Hek293 cells. CellTox Green Cytotoxicity Assay is a nonlytic, homogeneous, biofluorescent method to measure cytotoxicity in cell culture after experimental manipulation. The assay system uses a proprietary asymmetric cyanine dye that is excluded from viable cells but preferentially stains the dead cell's DNA. […] Viable cells produce no appreciable increases in fluorescence. Therefore, the fluorescence signal produced by the binding interaction with dead cell DNA is proportional to cytotoxicity.
The mixture of Hek293 cell suspension and reagents were dispensed at 600cells/6 ul/well in 1536-well tissue culture treated black solid bottom plates using a Multidrop dispenser. After the assay plates were incubated at a 37 C/5% CO2 incubator for 5 hours, 23 nL of compounds dissolved in DMSO, positive and negative controls was transferred to the assay plate by a pintool work station. The plates were incubated at 37 C for 40 hours. The fluorescence intensity were measured at 0h, 8h, 16h, 24h, 32h and 40h time points using ViewLux plate reader during compound treatment.
% is scaled to controls: 0 for no effect and ±100 for the full control effect.

| SMILES | activity change |
| --- | --- |
| COc1ccc(CN(CCN(C)C)c2ncccn2)cc1 | 26.6% [at 35.3 µM, hits give high values] |
| CCCCCCCCCCCCCCCCCCCl | 2.36% [at 6.97 µM, hits give high values] |
| C(/C=C/C=C/Nc1ccccc1)=Nc1ccccc1 | 0.0397% |
| c1ccc(CN(Cc2ccccc2)Cc2ccccc2)cc1 | -1.51% |
| Nc1ncnc2c1ncn2[C@@H]1O[C@H](CO)[C@@H](O)[C@H]1O | -2.35% [at 35.3 µM, hits give high values] |
| CC/C=C/CCO | -4.97% |
| CCOC(OCC)OCC | -0.888% |
| Cc1ccc(Cl)c(OCC(O)CNC(C)(C)C)c1 (stereo not given) | 0.884% [at 35.3 µM, hits give high values] |
| FC1(F)C(F)(F)C(F)(F)C2(F)C(F)(C1(F)F)C(F)(F)C(F)(F)C1(F)C(F)(F)C(F)(F)C(F)(F)C(F)(F)C12F (stereo not given) | -3.16% |
| CC(=O)CC/C=C(\C)CC/C=C(\C)CC/C=C(\C)CCC=C(C)C | 0.275% [at 35.3 µM, hits give high values] |
| O=C(Nc1ccc2c(c1)Cc1ccccc1-2)C(F)(F)F | 0.238% |
| O=C(Nc1ccccc1)c1cc([N+](=O)[O-])ccc1Cl | 2.21% |
| O=C(NC1CCN(CCc2c[nH]c3ccccc23)CC1)c1ccccc1 | 1.64% [at 35.3 µM, hits give high values] |
| COC=O | -10.8% [at 6.97 µM, hits give high values] |
| C[Si](C)(C)O[Si](C)(C)O[Si](C)(C)C | 0.206% |
| CS(C)=O | 2.88% |
| CC/C=C\CCO | -0.0503% |
| CC[C@H](NC(C)C)[C@H](O)c1ccc(O)c2[nH]c(=O)ccc12 | 7.6% [at 35.3 µM, hits give high values] |
| CC(C)Oc1ccccc1O | -3.96% |
| CC(O)C(C)O (stereo not given) | -0.81% |

| SMILES | activity change |
| --- | --- |
| O=c1[nH]nc(-c2ccc([N+](=O)[O-])o2)o1 | 12.4% |
| O=C(O)CCc1nc2ccccc2[nH]1 | 1% [at 35.3 µM, hits give high values] |
| CCOCCn1c(N2CCCN(C)CC2)nc2ccccc21 | 10.1% [at 35.3 µM, hits give high values] |
| COc1ccc(/C=C/c2cc(OC)cc(=O)o2)cc1 | -15% [at 35.3 µM, hits give high values] |
| CC(C)(C)c1cc(C=O)cc(C(C)(C)C)c1O | -6.69% [at 35.3 µM, hits give high values] |
| O=C(O)c1cc(C(=O)O)cc([N+](=O)[O-])c1 | -4.21% |
| CC(C)(Cc1c[nH]c2ccccc12)NCC(O)COc1ccccc1C#N (stereo not given) | -3.33% [at 35.3 µM, hits give high values] |
| CC(=O)Oc1cccc2c1C(=O)c1c(OC(C)=O)cc(C(=O)O)cc1C2=O | -6.7% [at 35.3 µM, hits give high values] |
| CCC1=C(C)CN(C(=O)NCCc2ccc(S(=O)(=O)NC(=O)NC3CCC(C)CC3)cc2)C1=O (stereo not given) | 2.06% [at 35.3 µM, hits give high values] |
| CC1(C)CC(=O)CC(C)(C)N1 | -11.9% |
| O=C(OC1C[C@H]2CC[C@@H](C1)[N+]21CCCC1)C(O)(c1ccccc1)c1ccccc1 (stereo not given in full) | -7.65% [at 35.3 µM, hits give high values] |
| Nc1ccc(F)cc1F | -16.1% |
| N#CCCCC(C#N)CCC#N (stereo not given) | -0.0056% |
| Cc1cc(C)n(CO)n1 | 4.47% |
| OCCOc1cccc(OCCO)c1 | -9.5% |
| Cc1cccc(C)c1NC(=O)CN1CCCC1 | 0.683% [at 35.3 µM, hits give high values] |
| CC(Cc1ccccc1)(NC(=O)CN)c1ccccc1 (stereo not given) | -19% [at 35.3 µM, hits give high values] |
| Cc1c(Cl)cccc1[N+](=O)[O-] | -2.63% |
| O=Cc1ccc([N+](=O)[O-])cc1 | -2.54% |
| CC1=C(C)C(=O)C(C(CCCCCC(=O)O)c2ccccc2)=C(C)C1=O (stereo not given) | 11.7% [at 35.3 µM, hits give high values] |
